Experimental findings from PubChem BioAssay (EPA / NIEHS) are described below.

In assay [1] the target is Estrogen receptor (Homo sapiens) (UniProt P03372). Nature of the assay: ATG_ERa_TRANS: Attagene TRANS-FACTORIAL HepG2 Assay for human Estrogen Receptor alpha (ERa) (AID 2282970). The note with it: HepG2 Attagene TRANS ERa GAL4 reporter, mRNA. Summed up: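 After 24 h of compound treatment, RNA from HepG2 cells bearing transfected GAL4-UAS reporter constructs is converted to cDNA, amplified and fluorescently labelled. Capillary electrophoresis resolves the ERa-linked reporter; DMSO serves as negative control.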
Chain of Estrogen receptor (Homo sapiens) (P03372 whole entry, looked up, the tested form may be a part): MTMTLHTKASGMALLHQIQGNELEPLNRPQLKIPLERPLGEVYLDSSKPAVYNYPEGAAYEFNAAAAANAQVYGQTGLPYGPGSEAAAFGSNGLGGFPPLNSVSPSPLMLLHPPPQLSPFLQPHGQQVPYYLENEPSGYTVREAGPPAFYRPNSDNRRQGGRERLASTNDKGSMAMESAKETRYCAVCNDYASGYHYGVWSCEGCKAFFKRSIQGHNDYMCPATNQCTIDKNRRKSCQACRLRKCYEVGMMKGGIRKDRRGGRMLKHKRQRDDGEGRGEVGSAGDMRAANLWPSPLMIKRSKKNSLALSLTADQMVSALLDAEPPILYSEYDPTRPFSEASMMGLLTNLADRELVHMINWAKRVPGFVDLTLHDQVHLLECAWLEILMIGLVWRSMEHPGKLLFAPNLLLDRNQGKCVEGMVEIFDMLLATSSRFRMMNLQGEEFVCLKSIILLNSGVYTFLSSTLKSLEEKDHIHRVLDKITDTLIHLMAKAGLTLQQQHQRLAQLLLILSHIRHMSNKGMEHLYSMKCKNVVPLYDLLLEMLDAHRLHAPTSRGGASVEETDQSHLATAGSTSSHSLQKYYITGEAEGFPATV

Assay [2] deals with Steroid hormone receptor ERR1 (Homo sapiens) (UniProt P11474). The experiment in a line: ATG_ERRa_TRANS: Attagene TRANS-FACTORIAL HepG2 Assay for human Estrogen-Related Receptor alpha (ERRa) (AID 2282971). The note with it: HepG2 Attagene TRANS reporter, ERRa transactivation. Summed up:
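Transfected HepG2, 24 h dosing, ERRa-Gal4 chimera driving GAL4-UAS reporter. Readout: reporter mRNA via RT-PCR plus capillary electrophoresis (fluorescence). Positive direction vs DMSO control.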

The target in assay [3] is X-box-binding protein 1 (Homo sapiens) (UniProt P17861). Nature of the assay: ATG_Xbp1_CIS: Attagene CIS-FACTORIAL HepG2 Assay for human X-box Binding Protein 1 (XBP1) (AID 2282972; active = hit-call score of the fitted dose curve at least 0.9, where 1 is the maximum; inactive = score below 0.9). The conditions noted are these: HepG2 XBP1 cis-element reporter, Attagene multiplex; actives raise or lower the signal. The procedure, abridged: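 HepG2, transient MRTU transfection (cis-promoter driven), 24 h compound exposure. Total RNA → oligo(dT) RT → PCR → 6-FAM labeling → HpaI cut → CE. Bidirectional fit vs DMSO.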
Chain of X-box-binding protein 1 (Homo sapiens) (P17861 whole entry, looked up): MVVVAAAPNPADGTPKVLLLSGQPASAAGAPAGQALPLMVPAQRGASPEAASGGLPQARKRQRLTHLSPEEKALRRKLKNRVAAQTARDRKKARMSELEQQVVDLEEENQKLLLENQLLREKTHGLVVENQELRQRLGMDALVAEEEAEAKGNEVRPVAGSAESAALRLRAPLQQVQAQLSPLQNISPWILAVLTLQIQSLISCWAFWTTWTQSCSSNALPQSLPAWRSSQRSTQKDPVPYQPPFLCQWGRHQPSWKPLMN

Assay [4] can be described thus: ATG_M_19_TRANS: Attagene TRANS-FACTORIAL HepG2 Assay for M19 Transcription Factor (Internal Marker) (AID 2282974). The conditions noted are these: HepG2 Attagene TRANS-FACTORIAL M19 internal marker reporter. Summed up:
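Background-control readout: after 24 h chemical exposure of transfected HepG2 carrying GAL4-driven reporter units, RNA was reverse-transcribed, amplified, fluorescently labeled and sized by capillary electrophoresis; gain-of-signal fit against DMSO.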

Assay [5] deals with Estrogen-related receptor gamma (Homo sapiens) (UniProt P62508). Nature of the assay: ATG_ERRg_TRANS: Attagene TRANS-FACTORIAL HepG2 Assay for human Estrogen-Related Receptor gamma (ERRg) (AID 2282977).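 Note: hits increase reporter signal over DMSO so potencies reflect activators.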 The conditions noted are these: HepG2 Attagene TRANS reporter, ERRg transactivation. The procedure, abridged:
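Transient HepG2 transfectants, 24 h compound exposure, GAL4-UAS reporter mRNA by RT-PCR/6-FAM labelling/capillary electrophoresis; positive direction vs DMSO.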

Assay [6] deals with Hepatocyte nuclear factor 4-alpha (Homo sapiens) (UniProt P41235). Nature of the assay: ATG_HNF4a_TRANS: Attagene TRANS-FACTORIAL HepG2 Assay for human Hepatocyte Nuclear Factor 4 alpha (HNF4a) (AID 2282982). The note with it: HepG2 HNF4a transactivation reporter, mRNA readout. The procedure, abridged:
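Transfected HepG2 reporter cells are dosed for 24 h; reporter RNA is reverse-transcribed, amplified, fluorescently labelled and HpaI-digested before CE sizing. Positive-direction fit against DMSO.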

In assay [7] the target is Nuclear receptor subfamily 4 group A member 2 (Homo sapiens) (UniProt P43354). Nature of the assay: ATG_NURR1_TRANS: Attagene TRANS-FACTORIAL HepG2 Assay for human Nuclear Receptor Related Protein 1 (NURR1) (AID 2282985). The conditions noted are these: HepG2 Attagene TRANS reporter, mRNA readout. Summed up: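 Cells: HepG2, transiently transfected. Exposure: 24 h. Detection: fluorescence of labelled RT-PCR products separated by capillary electrophoresis; upward fit versus DMSO.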
Chain of Nuclear receptor subfamily 4 group A member 2 (Homo sapiens) (P43354 whole entry, looked up): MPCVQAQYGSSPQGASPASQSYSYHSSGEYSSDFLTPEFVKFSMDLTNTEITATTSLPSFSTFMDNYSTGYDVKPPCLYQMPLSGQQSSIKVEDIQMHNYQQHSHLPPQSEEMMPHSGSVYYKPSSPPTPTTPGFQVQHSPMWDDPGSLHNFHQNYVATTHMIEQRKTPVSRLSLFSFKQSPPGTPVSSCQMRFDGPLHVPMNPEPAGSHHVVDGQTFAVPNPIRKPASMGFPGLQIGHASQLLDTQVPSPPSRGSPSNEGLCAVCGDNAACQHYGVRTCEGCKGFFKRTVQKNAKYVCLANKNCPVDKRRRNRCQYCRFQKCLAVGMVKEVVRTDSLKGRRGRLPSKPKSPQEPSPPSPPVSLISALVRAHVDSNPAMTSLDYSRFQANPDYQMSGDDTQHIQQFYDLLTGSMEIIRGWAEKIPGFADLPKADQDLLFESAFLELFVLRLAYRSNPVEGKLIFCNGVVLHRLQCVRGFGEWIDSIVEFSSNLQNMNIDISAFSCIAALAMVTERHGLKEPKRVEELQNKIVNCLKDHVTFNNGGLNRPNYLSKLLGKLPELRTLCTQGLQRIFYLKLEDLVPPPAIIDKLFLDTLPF

For assay [8], the target named is Transcriptional activator Myb (Homo sapiens) (UniProt P10242). Nature of the assay: ATG_Myb_CIS: Attagene CIS-FACTORIAL HepG2 Assay for human Myeloblastosis (Myb) Proto-Oncogene Transcription Factor (AID 2282986; active = hit-call score of the fitted dose curve at least 0.9, where 1 is the maximum; inactive = score below 0.9). The conditions noted are these: HepG2 Attagene CIS-FACTORIAL Myb reporter transcription; actives raise or lower the signal. Summed up: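 Reporter mRNA is quantified by RT-PCR and capillary electrophoresis 24 h after dosing HepG2 cells transfected with cis-regulated reporter units, which track endogenous transcription factor activity. Gain and loss of signal are fitted versus DMSO baseline.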

The target in assay [9] is Nuclear respiratory factor 1 (Homo sapiens) (UniProt Q16656). Nature of the assay: ATG_NRF1_CIS: Attagene CIS-FACTORIAL HepG2 Assay for human Nuclear Respiratory Factor 1 (NRF1) Orphan Gene (AID 2282987; active = hit-call score of the fitted dose curve at least 0.9, where 1 is the maximum; inactive = score below 0.9). The conditions noted are these: HepG2 NRF1 cis-element reporter, Attagene multiplex; actives raise or lower the signal. Summed up:
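Endogenous NRF1-driven reporter transcription in transfected HepG2 cells after 24 h treatment. Readout: RT-PCR products, 6-FAM labelled and resolved by capillary electrophoresis; changes fitted both directions relative to DMSO.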

A short description of assay [10]: ATG_NFI_CIS: Attagene CIS-FACTORIAL HepG2 Assay for human Nuclear Factor I (NFI) (AID 2282989; active = hit-call score of the fitted dose curve at least 0.9, where 1 is the maximum; inactive = score below 0.9). The note with it: HepG2 cis-regulatory reporter, NFI response element transcription; actives raise or lower the signal. The procedure, abridged: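 After transient transfection of HepG2 with cis-promoter reporter constructs and 24 h dosing, RNA is reverse-transcribed, amplified, 6-FAM end-labelled and HpaI-digested before capillary analysis. Bidirectional curve fitting against DMSO.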

Assay [11] concerns the target Myc proto-oncogene protein (Homo sapiens) (UniProt P01106). Nature of the assay: ATG_Myc_CIS: Attagene CIS-FACTORIAL HepG2 Assay for human Myelocytomatosis (Myc) Proto-Oncogene Transcription Factor (AID 2282990; active = hit-call score of the fitted dose curve at least 0.9, where 1 is the maximum; inactive = score below 0.9). The note with it: HepG2, Attagene cis-reporter transcription factor activity; actives raise or lower the signal. Summed up:
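HepG2, transient MRTU transfection (cis promoters, endogenous TFs); 24 h dosing; TriZol RNA → oligo(dT) RT → PCR → 6-FAM primer extension → HpaI cut → CE. Bidirectional fit vs DMSO.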

Assay [12] deals with Nuclear receptor subfamily 1 group I member 3 (Homo sapiens) (UniProt Q14994). The experiment in a line: ATG_CAR_TRANS: Attagene TRANS-FACTORIAL HepG2 Assay for human Constitutive Androstane Receptor (CAR) (AID 2282969).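 Note: activators raise reporter mRNA above DMSO so AC50 marks induction.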 The note with it: HepG2 Attagene TRANS-FACTORIAL CAR reporter. Summed up: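 Readout is reporter mRNA induction, quantified by fluorescent primer extension and capillary electrophoresis after RT-PCR. Cells were HepG2 transiently carrying chimeric NR-Gal4 constructs with GAL4-UAS reporters, treated for 24 h; activity scored upward from DMSO.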
Chain of Nuclear receptor subfamily 1 group I member 3 (Homo sapiens) (Q14994 whole entry, looked up, the tested form may be a part): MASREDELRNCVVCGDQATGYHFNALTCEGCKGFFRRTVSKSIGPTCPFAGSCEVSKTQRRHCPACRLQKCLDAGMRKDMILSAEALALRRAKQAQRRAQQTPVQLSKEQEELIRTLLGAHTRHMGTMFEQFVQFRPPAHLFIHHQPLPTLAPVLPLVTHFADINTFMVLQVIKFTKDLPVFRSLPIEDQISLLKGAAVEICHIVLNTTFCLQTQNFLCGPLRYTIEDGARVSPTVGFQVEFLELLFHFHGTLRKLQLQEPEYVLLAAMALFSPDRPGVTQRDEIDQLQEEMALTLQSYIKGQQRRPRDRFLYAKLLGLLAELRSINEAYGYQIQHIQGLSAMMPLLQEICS

Assay [13] deals with Androgen receptor (Homo sapiens) (UniProt P10275). Nature of the assay: ATG_AR_TRANS: Attagene TRANS-FACTORIAL HepG2 Assay for human Androgen Receptor (AR) (AID 2282973). The conditions noted are these: HepG2 Attagene TRANS-FACTORIAL AR reporter transcription. Summed up:
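Readout is reporter transcript abundance, quantified by fluorescent RT-PCR products separated on capillary electrophoresis. Human HepG2 liver cells carried transiently transfected NR-Gal4 chimera plus GAL4-UAS reporter constructs and were dosed for 24 h; activity scored upward versus DMSO.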

Assay [14] is described as follows: ATG_GAL4_TRANS: Attagene TRANS-FACTORIAL HepG2 Assay for GAL4 (Internal Marker) (AID 2282976). The note with it: HepG2 Attagene TRANS GAL4 internal marker reporter. Summed up: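 RT-PCR/capillary electrophoresis readout of reporter mRNA. HepG2, transient MRTU transfection (GAL4-UAS reporters), 24 h compound exposure. Background-control endpoint, positive direction vs DMSO baseline.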

The target of assay [15] is Glucocorticoid receptor (Homo sapiens) (UniProt P04150). The experiment in a line: ATG_GR_TRANS: Attagene TRANS-FACTORIAL HepG2 Assay for human Glucocorticoid Receptor (GR) (AID 2282978).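 Note: activators score as hits since higher reporter transcript over DMSO is fitted.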 The conditions noted are these: HepG2 Attagene TRANS GR reporter, mRNA transcription. Summed up:
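Readout is reporter transcript from a chimeric GR-Gal4 acting on GAL4-UAS in transfected human HepG2 liver cells after 24 h exposure, quantified by RT-PCR and capillary electrophoresis. Activation fitted upward against DMSO.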

In assay [16] the target is Oxysterols receptor LXR-alpha (Homo sapiens) (UniProt Q13133). Nature of the assay: ATG_LXRa_TRANS: Attagene TRANS-FACTORIAL HepG2 Assay for human Liver X Receptor alpha (LXRa) (AID 2282980). The conditions noted are these: HepG2 Attagene TRANS reporter, LXRa transactivation. The procedure, abridged: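 Read-out: reporter transcript levels by RT-PCR plus capillary electrophoresis, fluorescence intensity. Transiently transfected HepG2, exogenous NR-GAL4 chimera, GAL4-UAS reporters; 24 h compound exposure. Activity = increase over DMSO negative control.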
Chain of Oxysterols receptor LXR-alpha (Homo sapiens) (Q13133 whole entry, looked up, the tested form may be a part): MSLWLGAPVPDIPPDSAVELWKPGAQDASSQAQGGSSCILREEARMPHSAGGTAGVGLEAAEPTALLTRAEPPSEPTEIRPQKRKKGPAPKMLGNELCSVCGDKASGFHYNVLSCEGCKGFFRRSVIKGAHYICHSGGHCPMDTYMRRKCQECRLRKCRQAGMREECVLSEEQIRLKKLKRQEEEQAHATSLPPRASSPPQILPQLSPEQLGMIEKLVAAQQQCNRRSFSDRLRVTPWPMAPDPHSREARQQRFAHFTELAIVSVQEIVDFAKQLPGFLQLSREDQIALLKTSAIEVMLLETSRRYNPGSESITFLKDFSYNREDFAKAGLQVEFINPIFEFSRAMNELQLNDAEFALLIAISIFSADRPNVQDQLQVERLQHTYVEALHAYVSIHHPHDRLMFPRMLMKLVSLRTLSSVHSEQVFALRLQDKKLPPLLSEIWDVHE

Assay [17] can be described thus: ATG_M_32_TRANS: Attagene TRANS-FACTORIAL HepG2 Assay for M32 Transcription Factor (Internal Marker) (AID 2282984).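 Note: transcript level of a background control reporter unit measured by RT-PCR and capillary electrophoresis.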 The note with it: HepG2 Attagene TRANS M32 internal marker reporter. The procedure, abridged:
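Using transiently transfected HepG2 cells exposed to test chemicals for 24 h, reporter transcripts are converted to labelled cDNA fragments and quantified by capillary electrophoresis. DMSO defines the activity baseline.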

The target in assay [18] is Oxysterols receptor LXR-beta (Homo sapiens) (UniProt P55055). The experiment in a line: ATG_LXRb_TRANS: Attagene TRANS-FACTORIAL HepG2 Assay for human Liver X Receptor beta (LXRb) (AID 2282981). The note with it: HepG2 Attagene TRANS GAL4-LXRb reporter, mRNA. Summed up: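 Cells: HepG2, transiently transfected with GAL4-UAS reporter units plus LXRb-Gal4 fusion. Treatment: 24 h. Detection: reporter mRNA by RT-PCR, 6-FAM labelling, HpaI digestion, capillary electrophoresis.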

In assay [19] the target is Bile acid receptor (Homo sapiens) (UniProt Q96RI1). Nature of the assay: ATG_FXR_TRANS: Attagene TRANS-FACTORIAL HepG2 Assay for Farnesoid X Receptor (FXR) (AID 2282979).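 Note: hits raise reporter mRNA above DMSO so AC50 marks FXR activation.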 The note with it: HepG2 Attagene TRANS FXR-GAL4 reporter transcription. Summed up:
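Read-out: fluorescent reporter transcripts quantified by capillary electrophoresis after RT-PCR of total RNA. Source cells were HepG2 transiently carrying chimeric NR-GAL4 plus GAL4-UAS reporter units, dosed 24 h. Activity fitted upward relative to DMSO baseline.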

Assay [20] is described as follows: ATG_M_06_TRANS: Attagene TRANS-FACTORIAL HepG2 Assay for M06 Transcription Factor (Internal Marker) (AID 2282983). The conditions noted are these: HepG2 Attagene TRANS M06 internal marker reporter. Summed up:
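After a 24 h chemical treatment of transfected HepG2, RNA underwent DNase I treatment, reverse transcription and reporter-specific PCR; labelled, HpaI-digested products were sized by capillary electrophoresis. Signal increase relative to DMSO defined activity.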

Results filed as inconclusive are left out. Active and inactive are the calls of the source. Rule for the calls, unless noted: active = hit-call score of the fitted dose curve at least 0.9, where 1 is the maximum; inconclusive = response in the unintended direction; inactive = score below 0.9.

Chain of Nuclear respiratory factor 1 (Homo sapiens) (Q16656 whole entry, looked up): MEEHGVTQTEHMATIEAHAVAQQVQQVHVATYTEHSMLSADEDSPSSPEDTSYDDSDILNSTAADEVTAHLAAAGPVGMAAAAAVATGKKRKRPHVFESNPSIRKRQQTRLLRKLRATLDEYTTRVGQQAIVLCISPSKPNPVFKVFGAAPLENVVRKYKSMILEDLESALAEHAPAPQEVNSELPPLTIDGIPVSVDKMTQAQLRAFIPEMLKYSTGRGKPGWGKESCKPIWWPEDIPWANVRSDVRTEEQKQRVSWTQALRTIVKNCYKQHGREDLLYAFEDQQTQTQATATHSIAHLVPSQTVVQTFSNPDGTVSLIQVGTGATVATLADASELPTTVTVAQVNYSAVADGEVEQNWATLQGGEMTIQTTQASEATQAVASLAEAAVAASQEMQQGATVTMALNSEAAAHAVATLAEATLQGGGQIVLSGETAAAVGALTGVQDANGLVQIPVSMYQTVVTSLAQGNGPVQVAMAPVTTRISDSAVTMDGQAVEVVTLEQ
Chain of Myc proto-oncogene protein (Homo sapiens) (P01106 whole entry, looked up): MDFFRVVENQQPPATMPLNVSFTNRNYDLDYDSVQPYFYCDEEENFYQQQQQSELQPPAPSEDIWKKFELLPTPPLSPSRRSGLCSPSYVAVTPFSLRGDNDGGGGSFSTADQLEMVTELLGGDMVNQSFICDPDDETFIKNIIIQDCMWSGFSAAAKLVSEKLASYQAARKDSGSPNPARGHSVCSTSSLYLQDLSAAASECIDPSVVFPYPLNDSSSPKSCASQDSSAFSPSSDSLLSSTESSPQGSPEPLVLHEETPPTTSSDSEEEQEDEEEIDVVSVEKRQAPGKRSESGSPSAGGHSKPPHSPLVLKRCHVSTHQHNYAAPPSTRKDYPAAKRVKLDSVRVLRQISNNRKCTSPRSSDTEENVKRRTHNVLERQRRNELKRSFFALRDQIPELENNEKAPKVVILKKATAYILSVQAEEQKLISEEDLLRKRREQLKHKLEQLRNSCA
Chain of Steroid hormone receptor ERR1 (Homo sapiens) (P11474 whole entry, looked up, the tested form may be a part): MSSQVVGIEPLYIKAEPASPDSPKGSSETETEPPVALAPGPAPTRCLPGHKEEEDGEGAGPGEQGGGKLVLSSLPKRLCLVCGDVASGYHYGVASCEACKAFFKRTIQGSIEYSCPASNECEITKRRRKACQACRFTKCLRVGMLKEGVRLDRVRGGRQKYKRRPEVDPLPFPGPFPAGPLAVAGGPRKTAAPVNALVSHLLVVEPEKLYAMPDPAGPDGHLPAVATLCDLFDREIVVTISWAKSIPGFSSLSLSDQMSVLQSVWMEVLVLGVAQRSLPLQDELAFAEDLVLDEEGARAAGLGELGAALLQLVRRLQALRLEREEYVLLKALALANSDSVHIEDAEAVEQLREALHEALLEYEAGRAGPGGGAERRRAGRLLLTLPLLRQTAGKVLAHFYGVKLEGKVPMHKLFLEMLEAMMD
Chain of Bile acid receptor (Homo sapiens) (Q96RI1 whole entry, looked up, the tested form may be a part): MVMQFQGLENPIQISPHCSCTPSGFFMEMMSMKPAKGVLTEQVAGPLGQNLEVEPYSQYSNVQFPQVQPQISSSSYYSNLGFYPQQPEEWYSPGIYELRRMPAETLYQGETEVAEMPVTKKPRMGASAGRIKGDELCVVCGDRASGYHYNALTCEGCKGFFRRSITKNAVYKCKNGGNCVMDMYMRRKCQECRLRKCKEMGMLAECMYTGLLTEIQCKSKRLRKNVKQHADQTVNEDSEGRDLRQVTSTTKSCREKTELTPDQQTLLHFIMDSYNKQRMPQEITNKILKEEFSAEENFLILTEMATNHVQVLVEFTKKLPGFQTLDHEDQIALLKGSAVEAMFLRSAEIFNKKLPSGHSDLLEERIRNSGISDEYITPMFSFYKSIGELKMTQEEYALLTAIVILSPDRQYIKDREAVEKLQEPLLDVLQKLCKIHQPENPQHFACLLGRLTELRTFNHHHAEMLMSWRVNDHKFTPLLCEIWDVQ
Chain of Hepatocyte nuclear factor 4-alpha (Homo sapiens) (P41235 whole entry, looked up): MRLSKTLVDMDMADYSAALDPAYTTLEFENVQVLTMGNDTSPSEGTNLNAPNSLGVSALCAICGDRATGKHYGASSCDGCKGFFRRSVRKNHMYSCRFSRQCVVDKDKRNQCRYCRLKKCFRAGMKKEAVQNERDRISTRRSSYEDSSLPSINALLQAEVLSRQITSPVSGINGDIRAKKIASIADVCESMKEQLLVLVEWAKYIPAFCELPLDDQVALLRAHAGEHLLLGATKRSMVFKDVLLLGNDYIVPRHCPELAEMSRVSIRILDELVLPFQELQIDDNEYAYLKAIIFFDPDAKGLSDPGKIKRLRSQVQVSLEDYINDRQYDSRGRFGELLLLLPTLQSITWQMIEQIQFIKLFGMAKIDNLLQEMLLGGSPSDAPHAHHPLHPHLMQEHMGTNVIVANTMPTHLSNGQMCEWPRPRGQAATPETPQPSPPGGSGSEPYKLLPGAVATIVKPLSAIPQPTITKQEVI

In the case of `CCOc1ccc(N)cc1`, the molecule was classed as inactive in assay [1], in assay [2], in [3], in [4], in [5] and in assay [6]. In addition, the molecule was called inactive in [7], in assay [8], in [9], in assay [10] and in assay [11].
`Cc1cc(Cl)ccc1OCCCC(=O)O`: the molecule was classed as inactive in assay [12], in assay [3], in assay [13], in assay [14], in assay [15] and in assay [16]. Besides, the molecule was classed as inactive in assay [17], in assay [7], in [8], in assay [9], in assay [10] and in [11].
As for `N#Cc1cccnc1`, the molecule was classed as inactive in assay [1], in assay [2], in [3], in assay [4], in [14] and in assay [18]. Moreover, the molecule was classed as inactive in [8], in assay [9], in assay [10] and in [11].
On to `Cc1cc(Cl)ccc1O`, for which the call in assay [12], in assay [3], in assay [4], in assay [15], in assay [19] and in assay [17] was inactive. The result in assay [8], in assay [9], in assay [10] and in assay [11] was inactive.
In the case of `CC1(C)[C@H](/C=C2\CCSC2=O)[C@@H]1C(=O)OCc1coc(Cc2ccccc2)c1`, the outcome in [12], in [3], in assay [16], in assay [6], in assay [20] and in assay [17] was inactive. The result in [7], in [8], in [9], in assay [10] and in assay [11] was inactive.
As for `BrCc1ccc(Br)cc1`, the molecule was classed as inactive in assay [12], in [3], in assay [14], in assay [19], in assay [20] and in assay [7]. The result in [8], in [10] and in assay [11] was inactive.
Consider `O=[N+]([O-])c1cccc2ccccc12`, for which, in assay [1], the AC50 was 39.9 µM (active). Further, the call in assay [2], in assay [3], in assay [4], in assay [14], in [5] and in assay [6] was inactive. Moreover, the molecule was classed as inactive in assay [20], in assay [17], in assay [8], in assay [9], in [10] and in [11].
As to `Clc1cnc(Oc2ccc(Oc3ncc(Cl)cc3Cl)cc2)c(Cl)c1`, the call in assay [12], in assay [3], in assay [4], in [7], in assay [8] and in assay [9] was inactive. The molecule was classed as inactive in [10] and in assay [11].
As to `Cc1cc(Cl)ccc1N`, the outcome in assay [12], in assay [3], in assay [4], in [14], in assay [15] and in assay [16] was inactive. Moreover, the molecule was called inactive in [17], in [8], in [10] and in assay [11].
As to `CC(F)(F)CC(F)(F)F`, the molecule was classed as inactive in assay [12], in assay [3], in assay [13], in assay [14], in assay [15] and in assay [19]. The outcome in [16], in [6], in assay [20], in assay [17], in [8] and in assay [9] was inactive. Further, the result in [10] and in assay [11] was inactive.
